An excerpt weighted towards active compounds, which were near 3.4% of everything screened.
HIV Env fusion: HIV envelope-mediated fusion inhibition; HeLa-JRFL Env/CEM21 cell fusion, luciferase; inhibition, % at 12.3 µM; 1.1% of 360,000 active;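 active = mean replicate inhibition score of at least 50 and every replicate individually at or above 50; inconclusive = only one of the two criteria met; inactive = mean below 50 and not all replicates reaching 50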
miR122 inh: blocks miR-122 activity in Huh7 sensor cells | 0.3% of 340,000 active | Huh7 miR-122 Renilla luciferase sensor, 48 h; neutral wells = 0, positive control = 100 | activation (reporter increase), % at 12.5 µM | AID 602342;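 active = mean replicate activation score at least 90 and every replicate individually at or above 90; inconclusive = only one of the two criteria met; inactive = neither criterion met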;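 also: higher luciferase means less miR-122 activity so hits act as miR-122 inhibitors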
MITF act: increases MITF-driven TRPM1 promoter luciferase signal; activation, % at 12.5 µM; SK-MEL-5 TRPM1-promoter luciferase, 24 h; % of positive control, neutral wells = 0; 0.75% of 300,000 active; AID 588334;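 active = mean activation of at least 80% with every replicate also reaching 80%; inconclusive = mean reaches 80% but some replicate falls short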
Wnt bcat act: Wnt/beta-catenin pathway activation; Wnt/beta-catenin reporter cell assay, activator, plate reader; activation, % at 9.35 µM; 1.2% of 300,000 active; AID 743398; in the data active = activation above about 30%, passing the limit was not always enough; inconclusive = no clear call, values can overlap the other calls
esBAF inh: SWI/SNF esBAF complex inhibition; 2% of 350,000 active; reporter increase, % at 12.5 µM; mouse ES cells, Bmi1-luciferase knock-in reporter, 24 h; 100% = twice the neutral-well signal; in the data active = activation above about 40%; inconclusive = no clear call, values can overlap the other calls;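 also: a rise in the Bmi1 reporter signal indicates esBAF inhibition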
Each line names hits and unclear results; the compound was inactive in the other large screens; [ ] = another dose, or the depositor's remark.

Clc1ccc(-c2cnn3c(-c4ccncc4)ccnc23)cc1	Wnt bcat act 64 (no result: miR122 inh, esBAF inh)
CO[C@H]1CN(C)C(=O)c2cc(NC(=O)c3ccccc3F)ccc2OC[C@@H](C)N(C)C[C@@H]1C	none (no result: MITF act, Wnt bcat act)
CO[C@@H]1CN(C)C(=O)c2cc(NC(=O)C3CC3)ccc2OC[C@H](C)N(Cc2nccs2)C[C@@H]1C	none (no result: HIV Env fusion, miR122 inh, MITF act, Wnt bcat act)
CN(CC1CCCO1)S(=O)(=O)c1ccc(C(=O)Nc2nc3cc4c(cc3s2)OCO4)cc1 (centres undefined)	HIV Env fusion 57 (no result: miR122 inh)
O=C(Nc1ccc(Cl)cn1)C1CCCN1S(=O)(=O)c1cccc2ccccc12 (centres undefined)	HIV Env fusion 70 (no result: MITF act, Wnt bcat act)
CC(=O)c1c(C)[nH]c(C(=O)CSc2nnc(C3CCCCC3)n2N)c1C	HIV Env fusion 64 (no result: miR122 inh)
CC(C)(c1ccccc1)c1ccc(OCc2ccc(C(=O)O)o2)cc1	MITF act 88, Wnt bcat act 38
Cc1cc2c(C)nc(-c3ccccc3)nc2o1	Wnt bcat act 49 (no result: esBAF inh)
CN(CC(=O)Nc1ccc(Cl)c(C(F)(F)F)c1)C(=O)C1(c2ccccc2)CC1	HIV Env fusion 56
COc1ccc(NS(=O)(=O)c2cc(C)ccc2C)cc1	miR122 inh 539 (no result: HIV Env fusion, Wnt bcat act)
CC(/C=C\c1ccccc1)=C/C(=O)O	none (no result: miR122 inh, esBAF inh)
COc1cccc(NC(=O)c2cccc(OC)c2OC)c1	none (no result: MITF act)
O=C(NNC(=O)c1cc2ccccc2oc1=O)c1ccccc1	esBAF inh 54.7 (no result: miR122 inh, MITF act)
CCc1nnc(NC(=O)c2ccncc2)s1	none (no result: HIV Env fusion, Wnt bcat act)
COc1ccc(C(CC(=O)N2CCCC(C)C2)c2c(OC)cc(OC)c3c(-c4ccccc4)cc(=O)oc23)cc1 (centres undefined)	miR122 inh 92.1
Cc1cc(C(=O)O)ccc1N/C=C1\CCCC(C)C1=O (centres undefined)	esBAF inh 64 (no result: HIV Env fusion)
COCCCN1CN(S(=O)(=O)c2ccc(Cl)cc2)c2nc3ccccc3nc21	none (no result: HIV Env fusion, Wnt bcat act)
Cc1ccc(Sc2c(O)c3ccccc3n(C)c2=O)cc1	none
COc1ccc([C@H]2Cc3cccc(O)c3C(=O)O2)cc1O	esBAF inh 55
CCCC[C@@H]1CNCCN1CCc1cc(C(F)(F)F)cc(C(F)(F)F)c1	none
COc1ccc(/C=C2\COc3ccccc3C2=O)cc1OC	Wnt bcat act 33 (no result: miR122 inh, esBAF inh)
CCOC(=O)c1ccc(NC(=O)c2ccc(NS(C)(=O)=O)cc2)cc1	none
CCOc1ccc2nc(SCC(=O)c3cccs3)sc2c1	Wnt bcat act 50, esBAF inh 90 (no result: MITF act)
COc1cc(/C=N/Nc2ccc(F)cc2F)cc(OC)c1OC	none (no result: miR122 inh, esBAF inh)
CC(=O)c1ccc(NC(=O)CSc2nccn2CCc2ccccc2)cc1	esBAF inh 78
CC(=O)N1CC[C@@H]2[C@H]1c1cc(-c3ccc(C#N)cc3)ccc1N(C)[C@H]2CO	none (no result: HIV Env fusion, MITF act, Wnt bcat act)
COc1ccc(/C=C2\COc3ccccc3C2=O)c(OC)c1	esBAF inh 63 (no result: miR122 inh)
Cc1ccc(NC(=O)/C=C/c2ccc([N+](=O)[O-])s2)cc1	Wnt bcat act 35.1 (no result: HIV Env fusion, miR122 inh, esBAF inh)
CC(C)Sc1nnc(Nc2ccccc2)s1	esBAF inh 43.0 (no result: HIV Env fusion)
COc1ccc(NC(=O)N2C[C@H]3[C@@H](c4ccccc42)[C@H](CO)N3C(=O)C2CCCCC2)cc1	none (no result: HIV Env fusion, MITF act, Wnt bcat act)
COc1ccc(C2CC(=O)c3c(O)cc(O)cc3O2)cc1O (centres undefined)	esBAF inh 52 (no result: HIV Env fusion)
Cc1ccc(-n2nc3ccc(NC(=O)/C=C/c4ccco4)cc3n2)cc1	Wnt bcat act 58 (no result: HIV Env fusion, esBAF inh)
CCNS(=O)(=O)c1ccc(NS(=O)(=O)c2cc(C)ccc2C)cc1	miR122 inh 113 (no result: HIV Env fusion)
Cc1cccc(C(=O)c2c(N)sc3c2CCC(C)C3)c1 (centres undefined)	none (no result: esBAF inh)
COc1cccc(NC(=O)Cc2ccccc2)c1	Wnt bcat act inconclusive, esBAF inh 64
Oc1c(C=Nc2ccccc2)sc2ccccc12	none (no result: miR122 inh, esBAF inh)
Cc1cc(NC(=O)Nc2ccc(C)c(C)c2)no1	Wnt bcat act 32 (no result: miR122 inh, esBAF inh)
CC(C)NC(=O)Nc1ccc2c(c1)C(=O)N([C@H](C)CO)C[C@H](C)[C@@H](CN(C)C(=O)C1CCCCC1)OCCCC[C@@H](C)O2	none (no result: MITF act, Wnt bcat act)
CC1(C)NC(=O)N(CCCCOc2ccc3ccccc3c2Cl)C1=O	esBAF inh 53 (no result: Wnt bcat act)
CN1[C@@H]2c3ccc(-c4ccc(F)cc4)c(=O)n3C[C@@H]2[C@@H](CO)[C@@H]1C(=O)NCCN1CCCCC1	none (no result: HIV Env fusion, MITF act, Wnt bcat act)
O=C(Nc1cccc(Cl)c1)O/N=C\c1ccncc1	none (no result: HIV Env fusion)
Clc1ccc(-c2cn3c(n2)CCC3)cc1	MITF act 92 (no result: HIV Env fusion, Wnt bcat act, esBAF inh)
O=C(C1=C(c2ccccc2)C(=O)c2ccccc2C1=O)c1ccccc1	HIV Env fusion 155 (no result: miR122 inh, esBAF inh)
COc1cccc(C(=O)OCC(=O)c2c[nH]c3ccccc23)c1OC	esBAF inh 44
C[C@H](CO)N1C[C@H](C)[C@H](CN(C)S(=O)(=O)c2cccs2)Oc2ccc(NC(=O)Cc3cn(C)c4ccccc34)cc2CC1=O	HIV Env fusion 96[16.7 µM] (no result: MITF act, Wnt bcat act)
COC(=O)c1sccc1NC(=O)c1ccc(C)s1	Wnt bcat act 34 (no result: MITF act)
Nc1ccc(O)c(-c2nc3ccccc3s2)c1	none
COc1ccc(/C=C2\OC(=O)c3c(OC)cccc32)cc1OC	MITF act 125, esBAF inh 48 (no result: HIV Env fusion, miR122 inh, Wnt bcat act)
O=C(O)C[C@H]1C[C@H]2c3cc(NC(=O)NC4CCCCC4)ccc3O[C@H]2[C@H](CO)O1	none (no result: MITF act, Wnt bcat act)
Cc1cc(C)c(S(=O)(=O)NCCOc2ccccc2)c(C)c1-n1cnnn1	none
COCCCNC(=O)c1cccc2c(-c3ccc(OC)cc3C)coc12	none (no result: HIV Env fusion, MITF act)
CCOC(=O)c1[nH]c2c(c1C)C(=O)CC(c1ccco1)C2 (centres undefined)	miR122 inh inconclusive
O=C(c1ccccc1C(=O)N1CCN(c2ccc(F)cc2)CC1)N1CCN(c2ccc(F)cc2)CC1	none (no result: MITF act, Wnt bcat act)
Cc1ccc(C(=O)/C=C\C(=O)c2ccc(C)cc2)cc1	none (no result: miR122 inh, esBAF inh)
Cc1cc(/C=C(\C#N)C(=O)Nc2ccccc2F)c(C)[nH]1	MITF act 106
C[C@H](CO)N1C[C@H](C)[C@H](CN(C)CC2CCCCC2)Oc2ccc(NC(=O)Cn3cnnn3)cc2CC1=O	none (no result: MITF act, Wnt bcat act)
CN1C(=O)c2cc(NC(=O)Cc3ccccc3)ccc2OC[C@@H]2O[C@H](CC(=O)NCC3CC3)CC[C@@H]21	miR122 inh 233[16.7 µM] (no result: MITF act, Wnt bcat act)
Cc1ccsc1/C=N/Nc1ccc(F)cc1F	MITF act 95 (no result: miR122 inh, esBAF inh)
CC(=NNc1nc2ccccc2s1)c1ncccn1	Wnt bcat act 75.4 (no result: miR122 inh, esBAF inh)
COc1ccc(/C=N/Nc2ccc([N+](=O)[O-])cc2)cc1O	MITF act 104.1, Wnt bcat act 33.0, esBAF inh 80.8 (no result: miR122 inh)
COc1ccc(NC(=O)/C=C/c2cccc(Br)c2)cn1	esBAF inh 67
CC(=O)Nc1ccc(C=C(C#N)c2ccc(C)cc2)cc1	Wnt bcat act 47, esBAF inh inconclusive (no result: MITF act)
OC(c1ccc(-c2ccccc2)cc1)c1ncc(-c2ccccc2F)[nH]1 (centres undefined)	none (no result: MITF act)
COc1ccc(-c2coc3c(C(=O)NCCc4ccccc4)cccc23)c(C)c1	HIV Env fusion 55 (no result: MITF act)
